In the library only some 4.8% were active in any assay of this set; here they are far more common.
Mdm2-MdmX inh: human Mdm2/MdmX binding inhibition. O15151+Q00987. SaOS-2 split-luciferase Mdm2/MdmX complementation, luminescence. inhibition, % at 8 µM. 3% of 330,000 active. AID 485346;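 active = inhibition of at least 50% at 8 µM in the primary screen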
MPTP inh: inhibitors of mitochondrial permeability transition pore. isolated mouse mitochondria, Ca2+ swelling absorbance, 30 min. 1.4% of 360,000 active. inhibition, % at 10 µM;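 active = inhibition of 50% or more, scaled per plate between neutral and stimulator controls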;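 also: 0% = DMSO wells given calcium and 100% = 1 mM EGTA wells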
CSC inhib: cancer stem cell inhibition | cancer stem cell-like cells viability, luminescence | inhibition, % at 7.5 µM | 1.1% of 300,000 active; in the data active = inhibition above about 75%; inconclusive = no clear call, values can overlap the other calls; tested in HMLE shEcad cells
Calb FLC: affects C. albicans growth with fluconazole; C. albicans CaCi-2 (fluconazole-resistant clinical isolate) + fluconazole, Alamar Blue growth, 48 h; growth inhibition, % (no concentration beside the values); 0.57% of 300,000 active;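 active = growth inhibition above about 58% in most replicates, limit read from the data, passing the limit was not always enough; inconclusive = exactly half the replicates above a set limit; inactive = most replicates below a set limit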;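 also: all wells also contain fluconazole at 8 µg/ml as a sub-toxic cotreatment; 0% = median of DMSO wells and 100% = median of geldanamycin control wells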
Beta apoptosis: beta cell apoptosis inhibition. INS-1E cytokine-induced death, ATP luminescence, 48 h; percent of positive-control rescue, neutral wells zero. protection from apoptosis, % (test concentration not listed). 0.8% of 300,000 active;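 active = Every replicate reaches about 75%, or at least half do and their mean reaches it too, limit read from the data; inconclusive = At least half of replicates reach the limit but their mean does not; inactive = Under half of replicates reach the limit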;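 also: 0% = cytokine-treated negative control wells and 100% = positive control rescue; higher means more ATP so stronger rescue from cytokine killing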
Mdm2-MdmX conf: confirmation of human Mdm2/MdmX interaction inhibitors. shares compounds with Mdm2-MdmX inh. Mdm2-MdmX binding, luminescent assay. inhibition, % at 8 µM. 55% of 10,000 active. AID 489028; in the data active = inhibition above about 40%
FLuc counter: full-length luciferase inhibition in Mdm2/MdmX counter-screen; shares compounds with Mdm2-MdmX inh; SaOS-2 full-length luciferase counterscreen, luminescence; 77% of 6,200 active; inhibition, % at 8 µM;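 active = mean inhibition at 8 µM reaching about 37%, which flags the compound as non-specific, limit read from the data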;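 also: p53-null SaOS-2 cells with luciferase driven by a doxycycline-inducible promoter; compound on cells about two nights before reading with doxycycline added after day one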
Active calls of the source: *; u = inconclusive; x = no result given.

SMILES	Mdm2-MdmX inh	MPTP inh	CSC inhib	Calb FLC	Beta apoptosis	Mdm2-MdmX conf	FLuc counter
OCCCNc1cc(-c2ccnc(Nc3cccc(Cl)c3)n2)ccn1	100.3*	-2.0	-10.2	114.1*	-35.7	99.6*	50.5*
CC(C)N1CCc2c(sc(NC(=O)c3ccc([N+](=O)[O-])o3)c2C(N)=O)C1	88.7*	1.2	-7.4	-1.3	71.3	94.0*	19.4
O=C(Nc1nnc(-c2ccc(Br)cc2)o1)c1cccc(N2C(=O)CCC2=O)c1	-8.7	-2.8	13.6	7.3	x	x	x
COc1cccc(-c2cnc3c(NC(C)=O)cc(-c4cccc(C(=O)NCCN(C)C)c4)cn23)c1	x	0.0	x	x	x	x	x
Cc1ccc(-c2nc3c4ccccc4ccn3c2Cc2ccccc2C(F)(F)F)cc1	x	3.7	x	x	x	x	x
O=C(NC1CCCN(Cc2ccc(Cl)cc2)C1)c1cnc2ccccn2c1=O (stereo unspecified)	21.8	-0.1	10.9	-4.2	1.3	x	x
COc1cc2c(cc1OC)C(c1ccc(Br)cc1)CC(=O)N2 (stereo unspecified)	21.4	0.5	-24.5	-5.9	-1.4	x	x
O=C(C(=O)N1CCN(C(=O)OCc2ccccc2)CC1)c1cccs1	x	0.5	x	x	x	x	x
O=C1CC(c2ccco2)CC2=C1C1c3ccccc3C(=O)N1c1ccccc1N2 (stereo unspecified)	67.8*	-1.4	28.0	-3.4	-16.1	26.8	x
O=C(NNc1c2ccccc2nc2ccccc12)C(O)c1ccccc1 (stereo unspecified)	78.5*	1.3	-8.0	-7.1	7.0	81.8*	34.4
Cc1onc(-c2ccccc2)c1C(=O)OCC(=O)NC(=O)c1ccccc1	44.0	0.0	-11.3	12.5	-6.9	x	x
COc1cccc(-c2nnc(NC(=O)c3cccc(F)c3)o2)c1	25.9	-3.5	34.2	6.6	8.4	x	x
C=CCn1c(SCc2c(C)noc2C)nc2sc(C)c(C)c2c1=O	56.2*	0.8	59.5	-20.4	14.4	60.3*	49.4*
Cc1sc2ncnc(Sc3nnnn3-c3ccc(Cl)cc3)c2c1C	100.6*	6.4	31.3	-5.5	2.7	79.0*	53.8*
COc1ccc(N2CC(O)=C(c3nc(-c4ccc(Br)cc4)cs3)C2=N)cc1	71.4*	1.4	-10.4	-4.4	-5.7	54.0*	75.2*
CN(C)CCN1CCN(C2CN(CCc3ccccc3)S(=O)(=O)C2)CC1 (stereo unspecified)	x	1.4	x	x	x	x	x
COc1ccc(O)c(C(=O)c2cnc3c(c2)c(=O)[nH]c(=O)n3C)c1	5.4	0.2	-11.6	27.5	0.2	x	x
CC(=O)N1CCN(CC(C)(C)NS(=O)(=O)c2ccccc2)CC1	-9.6	0.1	-4.5	x	-3.8	x	x
CC1(C(=O)Nc2cccc3cccnc23)CCN1C(=O)Cc1ccc(Cl)cc1Cl (stereo unspecified)	x	-3.4	x	x	x	x	x
CCC1CCCCN1S(=O)(=O)c1ccc(NC(=O)c2nc(S(C)(=O)=O)ncc2Cl)cc1 (stereo unspecified)	97.5*	-3.7	114.7*	-6.8	107.9*	100.2*	0.8
Cc1cccc(N2CCN(C(=O)c3ccc4[nH]c(C)c(C)c4c3)CC2)c1C	60.3*	0.8	61.7	x	-3.8	58.0*	70.7*
Cc1ccc(NC(=O)c2cc(CC(C)C)nc3ccccc23)cc1	81.9*	0.6	-5.4	1.8	-3.4	83.5*	54.8*
O=C(CSc1nc(Nc2ccccc2)nc(N2CCOCC2)n1)Nc1ccccc1Cl	75.1*	1.7	26.1	-3.9	14.3	24.6	x
O=C(Nc1cccnc1)c1ccc(C(=O)Nc2cccnc2)cc1	38.5	-1.4	x	-7.3	-1.3	x	x
CC1CCc2c(sc(NC(=O)COC(=O)c3ccc(NC(=O)CC#N)cc3)c2C#N)C1 (stereo unspecified)	1.6	0.3	-9.9	-1.0	4.7	x	x
CCOC(=O)c1c(NC(=O)Cc2cccs2)sc(C(=O)NC2CCCC2)c1C	28.1	-3.2	12.3	-0.2	7.7	x	x
O=C(Nc1nc(-c2ccccn2)cs1)c1cc(S(=O)(=O)N2CCOCC2)ccc1F	53.3*	-1.1	x	x	x	28.6	x
COc1ccc(C(CCNCc2ccc(N(C)C)cc2)C(C)C)cc1 (stereo unspecified)	49.2	45.2	18.6	-21.9	36.7	x	x
CCc1c(C)sc(NC(=O)c2cc(-c3cc(OC)ccc3OC)on2)c1C#N	96.8*	0.8	29.8	-2.3	-5.4	45.9*	67.9*
